DT40 TDP1 CPT: qHTS for Inhibitors of human tyrosyl-DNA phosphodiesterase 1 (TDP1): qHTS in cells in presence of CPT. chicken DT40 Tdp1-/-;hTDP1 cells + 20 nM CPT, ATP luminescence, 48 h. Potency, µM (titrated, usually from 46.2 µM), without a hit: at the top dose activity change, negative = growth inhibition, most hits filed as inhibitors. actives 12% (n = 420,000). AID 686979, 2013; also: potency is read from the fitted curve at half-maximal effect; nearly all actives have a fitted effect of over 55% in size
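Cell growth measured by CellTiter-Glo luminescence after a minimum 48 h, 37 C compound exposure with 20 nM CPT in Tdp1-knockout DT40 cells stably expressing hTDP1, seeded 400/well; qHTS titration format.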
TDP1 cell noCPT: qHTS for Inhibitors of human tyrosyl-DNA phosphodiesterase 1 (TDP1): qHTS in cells in absence of CPT; DT40 Tdp1-/- hTDP1 cells, no CPT, ATP luminescence, 48 h; actives 15% (n = 420,000); Potency, µM (titrated, usually from 46.2 µM), without a hit: at the top dose activity change, negative = growth inhibition, usual class: inhibitors; also: potency is read from the fitted curve at half-maximal effect; nearly all actives have a fitted effect of over 55% in size
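Growth kinetics read by CellTiter-Glo luminescence after ≥48 hr at 37 °C. Cells: DT40 Tdp1-/- stably carrying human TDP1, 400 per well, compound exposure in the absence of CPT (DMSO vehicle).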
IL-1B inflam inh: qHTS for Inhibitors of Inflammasome Signaling: IL-1-beta AlphaLISA Primary Screen; THP-1 LPS/ATP IL-1B secretion, AlphaLISA, 16 h; active compounds read low; activity change, % at 57.5 µM; actives 4.7% (n = 360,000); AID 743279, 2014; in the data active = activity change below about -50%; inconclusive = mostly about -30% to -49%
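THP-1 cells pretreated 1 hr with compounds (up to 57.5 uM final), then stimulated with LPS (250 ng/mL final) plus ATP (1.25 mM final); secreted IL-1B measured by AlphaLISA after 16 hr, decreased signal indicating inhibition.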
HT1080 IDH1KD tx: qHTS for induction of synthetic lethality in tumor cells producing 2HG: qHTS for the HT-1080-IDH1KD cell line. actives 2% (n = 360,000). HT-1080 IDH1 knockdown viability, ATP luminescence, 48 h. Potency, µM (titrated, usually from 46.1 µM), without a hit: at the top dose activity, negative = toxicity, usual class: cytotoxic;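 also: potency is read from the fitted curve at half-maximal effect; 0% = DMSO wells and -100% = cell-free medium wells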
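% activity derives from luminescence (CellTiter-Glo), normalised to DMSO and no-cell wells. HT-1080-IDH1KD cells, 750/well, had 48 h compound exposure at 37 °C.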
HT1080NT lethal: qHTS for induction of synthetic lethality in tumor cells producing 2HG: qHTS for the HT-1080-NT fibrosarcoma cell line; HT-1080-NT fibrosarcoma viability, CellTiter-Glo ATP luminescence, 48 h; Potency, µM (doses to about 46.1 µM), without a hit: at the top dose activity, negative = less viability, hits mostly cytotoxic; actives 1.6% (n = 360,000); AID 686970, 2013;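 also: NT is the 2HG producing partner of a matched IDH1 knockdown line; potency is read from the fitted curve at half-maximal effect; 0% = DMSO-treated cells and -100% = media-only wells without cells; nearly all actives have a fitted effect of over 55% in size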
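A 48-hour cytotoxicity screen used HT-1080-NT cells plated 2 hours before compound delivery. ATP-based CellTiter-Glo luminescence measured viability, normalized to DMSO and no-cell controls.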
ELG1 DNA repair: qHTS screen for small molecules that inhibit ELG1-dependent DNA repair in human embryonic kidney (HEK293T) cells expressing luciferase-tagged ELG1; HEK293T ELG1-luciferase reporter, luminescence, 16 h; DNA damage induced by 5-fluorouridine; Potency, µM (series often up to 46.1 µM), inactives show top-dose activity change, negative = inhibition, usual class: inhibitors; actives 2.3% (n = 330,000); also: potency is read from the fitted curve at half-maximal effect; nearly all actives have a fitted effect of over 55% in size
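5-Fluorouridine DNA damage + compound/DMSO, 2,000 cells/well, 16 h, 37 °C/5% CO2. ONE-Glo, 30 min RT, luminescence. Readout = decrease in reporter signal.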
Starred values were filed as active, the others as inactive. A selection: hits, their analogues and other compounds. The true share with any hit is near 19%. Unless noted, calls follow the shape of the dose curve; as a rule, active = well fitted curve in the direction sought with a large enough effect; inconclusive = small, poorly fitted or top-dose-only effect, or another doubt; inactive = no such curve, though single readings can be large; an effect the other way counts as inactive or inconclusive. Unless noted, % is scaled to controls: 0 for no effect and ±100 for the full control effect.

`CC(C)c1ccc(CNCCSc2nnnn2C)cc1` gave DT40 TDP1 CPT -7% and TDP1 cell noCPT -17%.
Screening COC(=O)c1ccccc1NC(=O)Cn1nc(C)c2nn(-c3ccc(Cl)cc3)c(C)c2c1=O returned DT40 TDP1 CPT 21µM* and TDP1 cell noCPT 26µM*.
Cc1ccc(-c2nnc(SCC(=O)NCC3CCCO3)nc2-c2ccc(C)cc2)cc1 (stereo unspecified) was read as DT40 TDP1 CPT inconclusive, TDP1 cell noCPT 23µM*, IL-1B inflam inh 9, HT1080 IDH1KD tx 2%, HT1080NT lethal -11% and ELG1 DNA repair -13%.
CCn1c(SCC(N)=O)nnc1-c1cc2c(C)nn(-c3ccccc3)c2s1 was read as DT40 TDP1 CPT inconclusive, TDP1 cell noCPT 29µM*, IL-1B inflam inh 16, HT1080 IDH1KD tx 0%, HT1080NT lethal -4% and ELG1 DNA repair inconclusive.
Screening COc1cccc2[nH]c3c(N4CCN(Cc5ccc6c(c5)OCO6)CC4)ncnc3c12 returned ELG1 DNA repair 23µM*.
Screening CCc1cccc(CC)c1NC(=O)CSc1nc2ccc(N3C(=O)C4C5C=CC(C5)C4C3=O)cc2s1 (stereo unspecified) returned DT40 TDP1 CPT 21µM*, TDP1 cell noCPT 18µM*, IL-1B inflam inh -18, HT1080 IDH1KD tx inconclusive, HT1080NT lethal -18% and ELG1 DNA repair inconclusive.
`CC1CCN(CC2C(=O)O[C@@H]3C[C@@]4(C)CCC[C@H](C)C4=C[C@H]23)CC(C)(C)C1` (stereo partly specified) gave DT40 TDP1 CPT inconclusive, TDP1 cell noCPT 18µM*, HT1080 IDH1KD tx -4%, HT1080NT lethal -14% and ELG1 DNA repair 0%.
For COC(=O)C[C@@H]1C[C@H]2c3cc(NC(=O)Nc4ccccc4F)ccc3O[C@H]2[C@H](CO)O1 the results were DT40 TDP1 CPT -10%, TDP1 cell noCPT -26%, IL-1B inflam inh -14, HT1080 IDH1KD tx -14% and HT1080NT lethal -8%.
`CN1C(=O)C(C)(C)c2cc(S(=O)(=O)N3CCCC(C(=O)NCc4ccccc4Cl)C3)ccc21` (stereo unspecified) gave DT40 TDP1 CPT inconclusive, TDP1 cell noCPT 23µM*, IL-1B inflam inh 2, HT1080 IDH1KD tx -2%, HT1080NT lethal -1% and ELG1 DNA repair -29%.
COc1ccccc1N1CCN(S(=O)(=O)CCNC(=O)C23CC4CC(CC(C4)C2)C3)CC1 was read as DT40 TDP1 CPT inconclusive, TDP1 cell noCPT inconclusive, IL-1B inflam inh -6, HT1080 IDH1KD tx -26%, HT1080NT lethal inconclusive and ELG1 DNA repair inconclusive.
For O=C1CS(=O)(=O)C2(C(=O)Nc3ccccc32)N1c1cccc(Cl)c1 (stereo unspecified) the results were DT40 TDP1 CPT -19% and TDP1 cell noCPT -22%.
Screening CCOC(=O)N1CCC(NC(=O)c2cc(-c3ccc(OC)cc3)nc3ccccc23)CC1 returned DT40 TDP1 CPT inconclusive, TDP1 cell noCPT inconclusive, IL-1B inflam inh 4, HT1080 IDH1KD tx 12%, HT1080NT lethal 14% and ELG1 DNA repair -3%.
Screening CCOC(=O)c1[nH]c(C)c(C(=O)Nc2ccccc2C)c1C returned DT40 TDP1 CPT 1.6µM*, TDP1 cell noCPT 1.5µM*, IL-1B inflam inh -5, HT1080 IDH1KD tx 2.3µM*, HT1080NT lethal 5.8µM* and ELG1 DNA repair inconclusive.
`O=C(N1CCOCC1)N1CCN(c2ccccn2)CC1` gave DT40 TDP1 CPT 4%, TDP1 cell noCPT 4%, IL-1B inflam inh 1, HT1080 IDH1KD tx 10%, HT1080NT lethal 6% and ELG1 DNA repair -3%.
`COc1ccccc1NC(=S)N(Cc1cccs1)C1CCCC1` gave DT40 TDP1 CPT inconclusive, TDP1 cell noCPT 6.5µM*, IL-1B inflam inh -63*, HT1080 IDH1KD tx -6%, HT1080NT lethal -1% and ELG1 DNA repair inconclusive.
Screening COc1ccccc1CN1CC(C(=O)NCCC2=CCCCC2)CCC1=O (stereo unspecified) returned DT40 TDP1 CPT inconclusive, TDP1 cell noCPT -7%, IL-1B inflam inh 0, HT1080 IDH1KD tx 1%, HT1080NT lethal -3% and ELG1 DNA repair inconclusive.
Screening Cc1csc(NC(=O)c2sccc2C)n1 returned DT40 TDP1 CPT inconclusive, TDP1 cell noCPT inconclusive, IL-1B inflam inh 0, HT1080 IDH1KD tx inconclusive, HT1080NT lethal -11% and ELG1 DNA repair inconclusive.
Cn1c(=O)c2c(nc(SCCN3CCOCC3)n2C)n(C)c1=O was read as DT40 TDP1 CPT 2%, TDP1 cell noCPT inconclusive, IL-1B inflam inh 7, HT1080 IDH1KD tx 6%, HT1080NT lethal 3% and ELG1 DNA repair 16%.
`Cc1ccc(N2C(=O)C(CC(=O)Nc3ccc(F)cc3)N(Cc3ccc4c(c3)OCO4)C2=O)cc1` (stereo unspecified) gave DT40 TDP1 CPT inconclusive and TDP1 cell noCPT 16µM*.
`Cc1cccc(C)c1NC(=O)CN(c1ccccn1)S(=O)(=O)c1ccc(F)cc1` gave DT40 TDP1 CPT -8%, TDP1 cell noCPT -26%, IL-1B inflam inh -6, HT1080 IDH1KD tx -4%, HT1080NT lethal 4% and ELG1 DNA repair -3%.
Screening CCN(CC(=O)Nc1ccc(OC)cc1)C(=O)CSCC(=O)Nc1cc(C)on1 returned DT40 TDP1 CPT -3%, TDP1 cell noCPT -5%, IL-1B inflam inh -8, HT1080 IDH1KD tx -13%, HT1080NT lethal -3% and ELG1 DNA repair inconclusive.
`Cc1cc2nc(C3CCCCC3)c(Cc3cccc(F)c3)n2c(C)c1Br` gave DT40 TDP1 CPT 16µM*, TDP1 cell noCPT inconclusive, IL-1B inflam inh 12, HT1080 IDH1KD tx -28% and HT1080NT lethal -27%.
COc1ccc(CCNC(=O)Cc2c(C)c3cc4c(C)coc4c(C)c3oc2=O)cc1 was read as DT40 TDP1 CPT -11% and TDP1 cell noCPT inconclusive.
Screening COc1ccc(C(=O)N/N=C/c2cn[nH]c2-c2ccc(OC)cc2OC)cc1 returned DT40 TDP1 CPT inconclusive, TDP1 cell noCPT inconclusive, IL-1B inflam inh -3, HT1080 IDH1KD tx 6%, HT1080NT lethal 6% and ELG1 DNA repair -6%.
`CC(C)(C)CC(=O)Nc1nnc(C(F)(F)F)s1` gave DT40 TDP1 CPT -8%, TDP1 cell noCPT -23%, IL-1B inflam inh 18, HT1080 IDH1KD tx -14%, HT1080NT lethal -14% and ELG1 DNA repair -13%.

Compound activity as filed in PubChem.
